Screening results from PubChem.
CHRM1 antagonist = human CHRM1 antagonism; P11229; CHO-K1 hM1, Fluo-8 calcium fluorescence, ACh EC80 antagonist; inhibition, % at 3 µM; 1.3% of 360,000 active; AID 588852;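 active = percent inhibition above its own plate's cutoff, namely the mean of that plate's compound wells plus 3 SD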;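 note: peak over basal fluorescence ratio during 140 s after agonist addition; 0% = ACh EC80 plus DMSO and 100% = DMSO alone without agonist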
Target sequence (P11229 whole entry, looked up): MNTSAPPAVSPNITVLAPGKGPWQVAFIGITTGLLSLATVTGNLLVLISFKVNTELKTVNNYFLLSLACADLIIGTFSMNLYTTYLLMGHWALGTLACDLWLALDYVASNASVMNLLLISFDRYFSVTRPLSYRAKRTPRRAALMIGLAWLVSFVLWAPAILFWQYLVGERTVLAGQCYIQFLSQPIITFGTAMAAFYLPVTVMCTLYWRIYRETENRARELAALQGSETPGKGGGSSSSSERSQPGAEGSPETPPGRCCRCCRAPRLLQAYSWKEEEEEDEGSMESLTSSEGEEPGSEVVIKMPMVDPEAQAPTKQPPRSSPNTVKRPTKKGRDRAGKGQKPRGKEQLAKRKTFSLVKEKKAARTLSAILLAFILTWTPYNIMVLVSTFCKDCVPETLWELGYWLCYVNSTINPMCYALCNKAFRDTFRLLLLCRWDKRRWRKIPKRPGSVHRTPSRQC
CHRM1 agonist = human M1 muscarinic receptor agonism | P11229 | CHO-K1 hM1, Fluo-8 calcium fluorescence, agonist mode; 0% DMSO, 100% acetylcholine EC100 | activation, % at 3 µM | 0.33% of 360,000 active | AID 588814;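 active = activation above the run's mean compound activation plus 3 SD, cut at about 16% in these data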;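 note: peak over basal fluorescence ratio within a 140 s kinetic read after compound addition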
M1 PAM = potentiates human M1 receptor response to acetylcholine; P11229; CHO-K1 hM1, Fluo-8 calcium fluorescence, ACh EC20; 0% = ACh EC20, 100% = maximal ACh; activation, % at 3 µM; 0.088% of 360,000 active; in the data active = activation above about 19%, passing the limit was not always enough
M1 ag parental = nonselective activator or artifact in parental CHO-K1 cells; Fluo-8 calcium fluorescence; scaled to maximal ATP response, vehicle zero; activation, % at 3 µM; 0.48% of 360,000 active; AID 602248; in the data active = activation above about 15%;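 note: untransfected CHO-K1 host cells lacking M1 receptor as counterscreen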
CHO-K1 Ca antag = counter-screen for M1 antagonists: effect in parental CHO-K1 cells; inhibition, % at 3 µM; 0.6% of 360,000 active; ATP-induced calcium, Fluo-8 fluorescence;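 active = inhibition above a per-plate cutoff, the plate's mean sample inhibition plus 3 SD, cut at about 24% in these data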;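 note: 0% = DMSO plus EC80 ATP and 100% = DMSO alone without ATP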
CHO-K1 Ca PAM = counter-screen for M1 PAMs: effect in parental CHO-K1 cells; ATP EC20, Fluo-8 calcium fluorescence; 0% at ATP EC20, 100% at ATP max; activation, % at 3 µM; 0.02% of 360,000 active; AID 602247;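 active = activation above the run cutoff, the mean activation of all test compounds plus 3 SD, cut at about 40% in these data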;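 note: peak over basal fluorescence ratio in a 140 s read after ATP addition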
Active calls of the source: *; . = no result given. Shown are actives, neighbours in structure and some others; about 2.3% of the full set was active somewhere.

SMILES	CHRM1 antagonist	CHRM1 agonist	M1 PAM	M1 ag parental	CHO-K1 Ca antag	CHO-K1 Ca PAM
O=C(NCCN1CCC2(CC1)C(=O)NCN2c1cccc(F)c1)c1ccc2ccccc2c1	.	.	.	41*	93*	-19
O=C1C2CCCC1C(N1CCCCC1)CC2 (stereo not drawn)	-18	-4	17	1	2	5
Cc1ccc(OC(=O)N(C)C[C@H]2OCc3cnnn3CCCC(=O)N([C@H](C)CO)C[C@@H]2C)cc1	-12	-6	2	0	1	6
CC1(C)CSC(=NCc2ccccc2)N1	16	12	-16	26*	20	-14
O=C1C(Br)C2CCC1C2C(=O)O (stereo not drawn)	-12	0	8	0	-9	20
CS(=O)(=O)c1ccc(C(=O)N2CCC(C(=O)O)(c3ccccc3)CC2)cc1	-4	-2	4	0	-13	1
CSc1ccccc1C(=O)C1CCCN(Cc2ccncc2)C1 (stereo not drawn)	55*	-7	-23	3	-14	15
COc1ccccc1Sc1ccccc1CC(C)N (stereo not drawn)	-2	-6	1	2	-2	13
N#CC1=C(N)Oc2c(c(=O)oc3ccccc23)C1c1cccnc1 (stereo not drawn)	-12	-2	6	0	-11	6
CSc1ccc(CN2CCN(Cc3ccccc3Cl)CC2)cc1	5	-5	-5	0	-3	1
Clc1ccc(OCC#CCN2CCCCCC2)cc1	49*	-6	-22	1	-14	12
O=C(O)C1C2c3ccccc3C(=O)C1(C(=O)O)c1ccccc12 (stereo not drawn)	-11	-1	7	2	6	16
CC(C)COC(=O)N1Cc2ccccc2-n2nncc2C1	-10	-3	5	0	3	2
CCCCCCOc1ccc(CN2CCN(CCO)CC2)cc1	23	-13	-19	3	-10	13
CCCC(=O)OCC[N+](C)(C)C	-12	43*	-19	0	-1	13
COc1ccccc1OCC#CCN1CCCC1	90*	-7	-22	2	2	10
COC(=O)C1=C(c2ccc(-c3ccccc3)c(F)c2)C[C@@H]2CC[C@H]1N2C(=O)N1CCCC1	27	-2	-13	2	-13	7
Oc1c(Cl)cccc1Cc1cc(Cl)cc(Cl)c1O	41*	3	-22	8	15	-22
O=C1NCN(c2ccccc2)C12CCNCC2	-11	-10	7	1	-20	17
Cc1nn(-c2ccccc2)c(Cl)c1C1C(C#N)=C(N)Oc2c1c(=O)oc1ccccc21 (stereo not drawn)	4	-3	-6	0	25*	-6
CCOc1cc2c(cc1OCC)-n1cccc1C(c1ccc(F)cc1)NC2 (stereo not drawn)	3	-7	1	5	-9	6
CSc1ccc(C(=O)C2CCCN(Cc3cccnc3)C2)cc1 (stereo not drawn)	34*	-13	-33	5	-3	11
CC(C)CCn1c(N)c(C(=O)NCc2cccs2)c2nc3ccccc3nc21	-6	-4	6	1	-18	18
S=P1(Oc2ccccc2)Nc2ccccc2N1	-9	-6	4	1	-5	-1
c1ccc(C(c2ccccc2)c2ccncc2)cc1	70*	-6	-28	1	-10	19
SMILES	CHRM1 antagonist	CHRM1 agonist	M1 PAM	M1 ag parental	CHO-K1 Ca antag	CHO-K1 Ca PAM
CCOC(=O)c1ccc(N=Cc2c(O)n(-c3ccc(OC)cc3)c(=S)[nH]c2=O)cc1	34*	-12	-30	2	-4	9
CCc1nc(N2CCNCC2)c(C#N)c2c1CSC(C)(C)C2	47*	-6	-18	0	7	-7
CCCCC1(CC)COP(=O)(OCC(Cl)(Cl)Cl)OC1 (stereo not drawn)	-15	-2	11	0	-14	14
Nc1c2c(nc3sc4c(c13)CCCC4)CCCCC2	36*	-3	-20	4	-13	27
CC(=O)Nc1nnc(CCN(CCc2nnc(NC(C)=O)s2)[N+](=O)[O-])s1	-6	-2	3	1	-5	8
CC[N+]12CCC(CC1)C(=C(c1ccccc1)c1ccccc1)C2	98*	-8	-25	0	12	-8
CN(Cc1cccc(-c2ccncc2)c1)C(=O)Oc1ccccc1Cl	.	.	.	13	7	-17
COC1C(O)C(C)OC(OC2CCC3(C)C(CCC4C3C(O)CC3(C)C(C5=CC(=O)OC5)CCC43O)C2)C1O (stereo not drawn)	-13	2	10	0	-11	7
CCOP(=O)(OCC)C(C)(C)NC(=O)C(Cl)(Cl)Cl	-5	1	4	1	-5	10
CNC(C(=O)c1ccccc1)C(OC(C)C)c1ccc(Cl)cc1 (stereo not drawn)	-13	-5	12	0	-4	5
Cc1cccc(-n2c(O)c(C=NCCN3CCNCC3)c(=O)[nH]c2=S)c1	25	53*	-23	0	-1	18
CCCCOc1ccc(CN2CCN(CCO)CC2)cc1	33*	-8	-19	0	-1	1
CN1CCN(C(=O)COc2ccc(Oc3ccccc3)cc2)CC1	-2	-15	8	2	-18	10
C[N+]12CCC(CC1)C(=C(c1ccccc1)c1ccccc1)C2	98*	-7	-25	0	-9	21
CN1CCCC1C(O)(c1ccccc1)c1ccccc1 (stereo not drawn)	4	-4	-7	2	-39	22
COC(=O)c1ccc(NC(=O)CSc2nc3ccc(N4C(=O)C5C6C=CC(C6)C5C4=O)cc3s2)cc1 (stereo not drawn)	44*	3	-25	9	14	-9
CC(Cc1ccccc1Sc1ccccc1)N(C)C (stereo not drawn)	98*	-10	-24	2	-6	23
CCCC1CCCCC12C(=O)NC(=O)NC2=O (stereo not drawn)	-27	-2	14	0	-9	-1
CC(Cc1ccccc1Sc1ccc(O)cc1)N(C)C (stereo not drawn)	83*	-4	-23	2	-3	9
CC(C)(O)/C=C/C(=O)C(C)(O)C1C(O)CC2(C)C3CC=C4C(C=C(O)C(=O)C4(C)C)C3(C)C(=O)CC12C (stereo not drawn)	-18	-3	10	1	-16	20
CCn1cc(CN2CCCC(C(=O)c3sccc3C)C2)cn1 (stereo not drawn)	-7	-16	7	0	-15	19
